Experimental data as given in PubChem BioAssay (NCI).
This is part of a sample that, as a whole, favours compounds with a hit. Of some 83,000 tested, about 20% had one in any assay.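 Note: values are percent growth. 100 is the growth of untreated cells, values between 100 and 0 indicate rising inhibition; between -100 and 0 indicates cell death.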 Activity calls are given as the source filed them. How the source made its calls: active means growth percent below 10; inactive means the rest.

Each compound was assayed on MDA-MB-468 breast (assay: NCI-60 one-dose screen, 48 h (100 = growth as untreated, 0 = no growth, -100 = all killed)). Conditions: 10 µM unless noted.
With CN(C)P1(N(C)C)=NP(N(C)C)(N(C)C)=NP(N(C)C)(N(C)C)=N1 the growth was 106% (inactive). COc1ccc(/C=C\c2cc(OC)c(OC)c(OC)c2)cc1NC(=O)/C=C/c1cc(OC)c(OC)c(OC)c1 was tested, and the growth was 16.5% (inactive). For CCCCCCCC[N+](C)(CCCCCCCC)CCCCCCCC, the growth was -90.1% (active). In the case of COc1cc2c(c(OC)c1OC)-c1ccc([O-])c(=O)cc1[C@@H](NC(C)=O)CC2.COc1cc2c(c(OC)c1OC)-c1ccc([O-])c(=O)cc1[C@@H](NC(C)=O)CC2.[Cu+2], the growth is reported as 2.02% (active). For O=[N+]([O-])c1cc[n+]([O-])c2ccccc12, the growth was -60.4% (active). In the case of CCN(CCO)C(Cc1ccccc1)c1ccccc1 (stereo not given), the growth is reported as 96% (inactive). In the case of Cc1cc(N(CCCl)CCCl)ccc1C=Nc1ccc2ccccc2c1, the growth is reported as -9.8% (active). For COc1ccc(/C=C\c2cc(OC)c(OC)c(OC)c2)cc1OCC(=O)Nc1nc2ccc(OC(F)(F)F)cc2s1, the growth was -22.1% (active). With N/C(=N\N=C\c1ccc(-c2ccccc2)cc1)N[N+](=O)[O-] the growth was 20% (inactive). For C=CCc1cc2c(cc1OCC)OCO2, the growth was 101% (inactive). C=CC(O)CN1CC1CC (stereo not given) was tested, and the growth was 105% (inactive). With NC(N)=NC(N)=Nc1ccc(Cl)cc1 the growth was 111% (inactive). In the case of Nc1c(Br)cc([N+](=O)[O-])cc1[N+](=O)[O-], the growth is reported as 95.5% (inactive). C/C(=N/OC(=O)N(C)C)c1cc(Cl)ccc1Cl was tested, and the growth was 102% (inactive). With COc1ccc(/C=C\c2cc(OC)c(OC)c(OC)c2)cc1NS(=O)(=O)c1ccc(Cl)cc1 the growth was 42.2% (inactive). For Cc1cc(NC(=O)NCCCOc2ccc(N3C(N)=NC(N)=NC3(C)C)cc2Cl)ccc1S(=O)(=O)F, the growth was 7.83% (active). For O=C(CC1(O)C(=O)N(Cc2ccccc2)c2ccc(F)cc21)c1ccc(C(=O)NCC2CCC3(CC2)OOC2(CCCCC2)OO3)cc1 (stereo not given), the growth was -41.8% (active). With O=[N+]([O-])c1ccc2cnn(CSP(=S)(c3ccccc3)c3ccccc3)c2c1 the growth was 43.1% (inactive). With CC1=C(CCCOC(=O)[C@H](N)CC(C)C)C2=C(C)C3(CC3)[C@@](C)(O)C(=O)C2=C1 the growth was -61.5% (active). O=C/C=C/c1ccco1 was tested, and the growth was 106% (inactive). In the case of CC(C)COC(=O)Cc1ccccc1, the growth is reported as 101% (inactive). For Cc1cc(CCl)c(C)cc1CCl, the growth was -59.9% (active). With Cc1cccc(N2CCN(C(C)C#N)CC2)c1 (stereo not given) the growth was 100% (inactive). CC1=C(SCCC(=O)OCC(=O)NCCC[Te]c2ccccc2)C(=O)c2ccccc2C1=O was tested, and the growth was 9.39% (active). O=C(Nc1ccc([N+](=O)[O-])cc1)C(Cl)(Cl)Cl was tested, and the growth was 96.5% (inactive). In the case of CC1[C@H](C)OC(=O)CC(O)CC(O)CC(O)CCC(O)C(O)C[C@]2(O)CC(O)C(C(=O)O)C(CC(OC3O[C@H](C)[C@@H](O)[C@H](N)[C@@H]3O)/C=C/C=C/C=C/C=C/CC/C=C/C=C/[C@H](C)[C@H]1O)O2 (stereo not given in full), the growth is reported as 108% (inactive). With CC(C)(C)C(=O)OCOP(=O)(OCOC(=O)C(C)(C)C)C1CCCN(O)C1=O (stereo not given) the growth was -8.03% (active). For Cc1ccccc1NC(=NCCCN1CC1)Nc1ccccc1C, the growth was 54.7% (inactive). With O=[N+]([O-])c1ccc(OP(=O)(CCl)N(CCCl)CCCl)cc1 (stereo not given) the growth was 101% (inactive). In the case of CC(=O)[O][Hg][c]1ccccc1, the growth is reported as -83.8% (active). For O=[As]c1ccc(C(=O)c2ccc(Oc3ccccc3)cc2)cc1 (stereo not given), the growth was -85.6% (active). Cn1cc(-c2csc(-c3cn(CCCCN4CCCCC4)c4ccc(F)cc34)n2)c2cccnc21 was tested, and the growth was 93.3% (inactive). In the case of O=C(c1cccs1)C1NO[N+]([O-])=C1c1cccs1 (stereo not given), the growth is reported as -47.7% (active). With O=C(Nc1ccc(Cl)cc1)Nc1nccs1 the growth was 16.4% (inactive). For Nc1nc(N)c(-c2ccc(Cl)c(Cl)c2)c(/C=C/c2ccc(S(=O)(=O)F)cc2)n1, the growth was 103% (inactive). With O=c1[nH]c2ccc([N+](=O)[O-])cc2c(=O)o1 the growth was 108% (inactive). For CC12CC[C@H](O)C=C1/C(=N/O)CC1C2CCC2(C)C1CC[C@@H]2O (stereo not given in full), the growth was 100% (inactive). In the case of CC(=O)O[C@H]1CC[C@H]2[C@@H]3CC[C@H]4CC=C(C)C[C@]4(C)[C@H]3CC[C@]12C, the growth is reported as 105% (inactive). O=[N+]([O-])CC(c1ccccc1Cl)c1c(-c2ccccc2)[nH]c2ccccc12 (stereo not given) was tested, and the growth was 7.39% (active). With Oc1ccc2c3c1O[C@H]1c4[nH]c5ccccc5c4C[C@@]4(O)C(C2)N(CC2CC2)CC[C@]314 the growth was 90.5% (inactive).
